# According to the supplement of paper PMC10646978:
# ± gives the standard deviation.
# Legend:
# Details in all cases: modulator concentration 10 µM
# [1] = system: RAW-Dual (murine macrophage reporter line); test: NF-kB reporter (SEAP) activity fold change vs agonist alone; higher = enhanced NF-kB activity
# Procedure, shortened: (§1)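 In 384-well plates holding 50 000 RAW-Dual murine macrophage reporter cells per well, compound at 10 μM final was pre-incubated for 1 hour at 37 °C, after which a PRR agonist was added overnight. Supernatant SEAP read with QUANTI-Blue at 620 nm absorbance reported NF-κB, and Lucia luciferase read with QUANTI-Luc luminescence reported IRF. Fold change values come from dividing each reporter signal by the mean of agonist-only control wells on the same plate, averaged over replicate plates with propagated errors.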
# [2] = system: RAW-Dual (murine macrophage reporter line); test: IRF reporter (Lucia luciferase) activity fold change vs agonist alone; higher = enhanced IRF activity
# Procedure, shortened: as §1
# [3] = system: RAW-Dual (murine macrophage reporter line); test: viability score (confluency relative to resting cells, overnight) (fraction); higher = more viable, active = viable (0.7 or more)
# Procedure, shortened: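 RAW-Dual macrophages in 384-well plates were incubated overnight with compound, final concentration 10 μM. Confluency images from IncuCyte were processed in IncuCyte software into two masks covering all imaged wells. The viability score is each well's confluency relative to resting cells, and a compound met the cutoff when both masks exceeded 70% of resting cells.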
# [4] = agonist: CpG ODN 1826 0.5 ug/mL
SMILES,"NF-kB reporter [1, 4]",NF-kB reporter ([1]; agonist: LPS 0.1 ug/mL),NF-kB reporter ([1]; agonist: MPLA […]),IRF reporter ([2]; agonist: 3'3'-cGAMP 10 ug/mL),IRF reporter ([2]; agonist: LPS 0.1 ug/mL),IRF reporter ([2]; agonist: MPLA […]),viability score [3]
CCCCSc1nnc2c(n1)OC(c1cccc(F)c1)Nc1ccc(Br)cc1-2 (stereo not given),1.07 ± 0.18,1.01 ± 0.078,0.951 ± 0.083,0.914 ± 0.036,1.24 ± 0.13,1.13 ± 0.12,1 (active)
C=CCc1ccccc1OCC(O)CNC(C)C.Cl (stereo not given),1 ± 0.24,0.957 ± 0.14,1.06 ± 0.072,0.809 ± 0.029,1.16 ± 0.24,1.07 ± 0.14,0.978 (active)
NC(=O)c1ncn([C@@H]2O[C@H](CO)[C@@H](O)[C@H]2O)c1N,1.11 ± 0.086,1.03 ± 0.051,1.04 ± 0.041,0.94 ± 0.052,0.977 ± 0.089,0.949 ± 0.12,0.994 (active)
CCC(C)C(=O)OC1CCC=C2C=CC(C)C(CCC3CC(O)CC(=O)O3)C21 (stereo not given),0.946 ± 0.11,0.83 ± 0.061,1 ± 0.094,0.941 ± 0.046,1.24 ± 0.23,1.33 ± 0.32,1.05 (active)
CCN(CC)CCOC(=O)C(Cc1cccc2ccccc12)CC1CCCO1.O=C(O)C(=O)O (stereo not given),0.672 ± 0.21,1.05 ± 0.061,0.998 ± 0.11,0.491 ± 0.026,1.12 ± 0.2,1.27 ± 0.13,0.977 (active)
Cc1cc(OC2CN(C(=O)Cn3cnc4ccccc43)C2)cc(=O)n1C1CC1,1.16 ± 0.11,1.09 ± 0.099,0.97 ± 0.026,1 ± 0.04,1.06 ± 0.06,0.955 ± 0.092,0.997 (active)
CCOc1ccc(S(=O)(=O)NC(C)(C)C)cc1C,0.972 ± 0.081,0.852 ± 0.072,1.13 ± 0.12,0.971 ± 0.044,1.38 ± 0.082,1.53 ± 0.14,0.868 (active)
CC=CCn1c(=O)c2c(nc3n2CC(C(C)(C)C)=NN3)n(C)c1=O,1.02 ± 0.092,1.09 ± 0.1,1.08 ± 0.11,1 ± 0.026,1.28 ± 0.2,0.943 ± 0.099,0.96 (active)
CC(=O)N1CCC(Cn2ccc3cccnc32)CC1,1.04 ± 0.078,1.02 ± 0.11,0.996 ± 0.048,0.949 ± 0.035,0.957 ± 0.056,1.02 ± 0.11,0.994 (active)
Brc1ccc(CN2C3=NCCCN3c3ccccc32)cc1.Cl,0.263 ± 0.023,0.826 ± 0.054,1.34 ± 0.092,0.735 ± 0.089,0.984 ± 0.049,0.905 ± 0.11,0.96 (active)
CC(=O)Oc1ccc(C(=O)Nc2ccccc2Br)cc1,0.856 ± 0.068,1.01 ± 0.092,0.877 ± 0.066,0.953 ± 0.049,1.08 ± 0.2,0.904 ± 0.26,0.992 (active)
CNC(=O)c1cccc(-c2noc(C3CN(C(=O)NC4CCCCC4)C3)n2)c1,1.06 ± 0.053,1.11 ± 0.11,1.03 ± 0.091,1.06 ± 0.065,1.21 ± 0.1,1.17 ± 0.13,1 (active)
CC(=O)OC(OC(C)=O)c1ccc([N+](=O)[O-])cc1,1.16 ± 0.094,1.06 ± 0.069,1 ± 0.035,1 ± 0.17,1.09 ± 0.1,1.09 ± 0.17,1 (active)
Cc1ccc(-c2cc(NC(=O)c3ccc([N+](=O)[O-])cc3)[nH]n2)cc1,1.43 ± 0.11,1.04 ± 0.059,1 ± 0.061,0.869 ± 0.066,1.78 ± 0.3,1.82 ± 0.13,0.971 (active)
CCOc1cc([C@@H](CS(C)(=O)=O)N2C(=O)c3cccc(NC(C)=O)c3C2=O)ccc1OC,2.72 ± 0.66,0.969 ± 0.058,1.69 ± 0.15,1.01 ± 0.048,1.05 ± 0.12,1.14 ± 0.15,0.977 (active)
Cc1nnc(NC(=O)c2cccc([N+](=O)[O-])c2)s1,1.03 ± 0.084,0.97 ± 0.093,0.999 ± 0.038,1.05 ± 0.25,1.06 ± 0.049,1.09 ± 0.15,1 (active)
COc1ccccc1OCC(O)COC(N)=O (stereo not given),1.56 ± 0.26,1.28 ± 0.17,0.938 ± 0.058,0.93 ± 0.041,1.49 ± 0.15,1.21 ± 0.12,0.985 (active)
CCC1(O)C(=O)OCc2c1cc1n(c2=O)Cc2cc3cc(O)ccc3nc2-1 (stereo not given),2.02 ± 0.62,1.28 ± 0.11,2.19 ± 0.4,2.67 ± 0.16,2.12 ± 0.24,1.89 ± 0.32,0.851 (active)
CC(C)(C)c1cc(CCC(=O)NN)cc(C(C)(C)C)c1O,0.8 ± 0.066,0.816 ± 0.06,0.926 ± 0.096,0.519 ± 0.022,1.15 ± 0.12,1.24 ± 0.2,1.02 (active)
O=C(NCc1cccc(Cl)c1)c1cnc2n(c1=O)CCS2,1.03 ± 0.11,1.02 ± 0.1,0.974 ± 0.054,0.976 ± 0.035,1.04 ± 0.054,1.09 ± 0.19,0.999 (active)
O=C1CCCc2nn(-c3ccccc3)nc21,1.02 ± 0.086,1.05 ± 0.14,1.09 ± 0.12,1 ± 0.049,1.17 ± 0.14,1.21 ± 0.19,1.03 (active)
C#CCN[C@@H]1CCc2ccccc21.CS(=O)(=O)O,0.992 ± 0.1,1.03 ± 0.12,1.03 ± 0.031,0.933 ± 0.087,0.913 ± 0.03,0.849 ± 0.1,0.996 (active)
O=C(NCCN1C(=O)c2ccccc2C1(O)c1ccc(Cl)cc1)Nc1ccccc1 (stereo not given),1.28 ± 0.1,0.219 ± 0.011,0.22 ± 0.02,0.841 ± 0.045,0.0475 ± 0.0035,0.0497 ± 0.0069,0.73 (active)
CCOC(=O)c1cnn(CCOc2ccccc2)c1N,1.05 ± 0.081,0.851 ± 0.079,1.02 ± 0.11,0.975 ± 0.052,1.22 ± 0.13,1.31 ± 0.2,1 (active)
O=C(NCCN1CCOCC1)c1ccc(F)cc1,1.11 ± 0.1,0.995 ± 0.094,1.01 ± 0.039,1.05 ± 0.17,1.03 ± 0.053,1 ± 0.12,0.986 (active)
